# Bioassay records from PubChem.
# A selection: hits, their analogues and other compounds. The true share with any hit is near 3.8%.
# ERa coact pot: enhances coactivator binding to human estrogen receptor alpha. coactivator binding (% of control), % at 25.6 µM. hit rate 1.3% among 86,000. TR-FRET ERalpha-LBD/SRC-Cy5 coactivator binding, 2 h; 100 = basal binding, no effect; in the data active means activity above about 200%;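 further: binding measured in presence of low estradiol as agonist stimulus; 0% = peptide alone without receptor and 100% = receptor with peptide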
# Calb biofilm kill: kills Candida albicans biofilms; C. albicans biofilm + clotrimazole, Alamar Blue; inhibition, % at 6 µM; hit rate 0.14% among 85,000;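 active means inhibition above 20%; inactive means inhibition below 20%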;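 further: preformed 24 hr biofilms exposed to compound for 48 hr; 0% = biofilm without compound and 100% = blank killed by clotrimazole plus chlorhexidine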
# ERb coact inh: ER-beta (human) coactivator binding inhibition. Q92731. TR-FRET ER-beta LBD / SRC1-Cy5 peptide binding; receptor agonist-loaded with 1 µM estradiol. hit rate 1.3% among 86,000. inhibition, % at 25.6 µM;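 active means compounds whose percent inhibition of the receptor-coactivator binding signal exceeds about 50% in the single-dose screen, limit read from the data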;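 further: 0% = receptor plus peptide wells without compound and 100% = peptide-only wells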
# Target sequence (Q92731 whole entry, looked up, the tested form may be a part): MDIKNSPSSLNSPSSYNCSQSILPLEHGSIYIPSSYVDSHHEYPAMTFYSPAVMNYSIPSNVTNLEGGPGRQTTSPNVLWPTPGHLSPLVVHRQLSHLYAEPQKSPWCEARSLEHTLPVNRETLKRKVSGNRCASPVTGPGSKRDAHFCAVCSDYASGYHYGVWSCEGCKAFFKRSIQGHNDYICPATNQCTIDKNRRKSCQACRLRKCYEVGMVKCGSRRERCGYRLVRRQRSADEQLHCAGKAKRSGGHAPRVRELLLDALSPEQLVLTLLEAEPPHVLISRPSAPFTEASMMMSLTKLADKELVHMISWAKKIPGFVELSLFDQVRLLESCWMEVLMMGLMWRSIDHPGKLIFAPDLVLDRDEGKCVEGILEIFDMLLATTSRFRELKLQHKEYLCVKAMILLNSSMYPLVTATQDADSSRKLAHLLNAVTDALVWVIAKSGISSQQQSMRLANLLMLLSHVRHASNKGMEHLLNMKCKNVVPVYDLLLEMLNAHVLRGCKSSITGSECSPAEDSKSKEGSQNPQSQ
# Smad3 inh: Smad3 (human) transcription factor binding inhibition; inhibition, % at 25 µM; hit rate 0.29% among 88,000; AID 630; TR-FRET Smad3/Dy647-FoxH1 peptide binding, europium anti-His;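 active means compounds that reduce the energy-transfer binding signal between the protein and its labelled peptide by more than half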;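 further: 0% = Smad3 plus labelled peptide maximal FRET and 100% = peptide-only background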
# ERa coact inh: ER-alpha (human) coactivator binding inhibition; AID 629; hit rate 1.7% among 86,000; TR-FRET ER-alpha LBD / SRC-1 peptide, estradiol-bound; inhibition, % at 25.6 µM; in the data active means inhibition above about 50%;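 further: 0% = receptor plus peptide control and 100% = peptide only without receptor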
# * hit, by the source's call; x = no result shown; [ ] = remark or other dose.
SMILES,ERa coact pot,Calb biofilm kill,ERb coact inh,Smad3 inh,ERa coact inh
CCn1ncc(/C=C2/CC3C4CC=C5CC(O)CCC5(C)C4CCC3(C)C2=O)c1C (stereo not drawn),542*[fluorescence artefact?],4,7,-421,-32
Nc1ccnn1C1CCNCC1,43,5,95*[fluorescence artefact?],19,96*[fluorescence artefact?]
N#Cc1c(/N=C/c2c(O)n(Cc3ccco3)c(=O)[nH]c2=O)sc2c1CCCC2,86,11,75*,23,45
Nc1nc2c(c(=S)[nH]1)[n]([Hg][c]1cc([N+](=O)[O-])ccc1O)c[n+]2[C@H]1O[C@H](CO)[C@@H](O)[C@@H]1O,x,x,x,46,x
C[C@H]1CC[C@]2(NC1)O[C@H]1C[C@H]3[C@H]4CC=C5C[C@@H](O)CC[C@]5(C)[C@@H]4CC[C@]3(C)[C@H]1[C@@H]2C,x,x,x,11,x
O=c1[nH]c(=O)n(CCC2=CCCCC2)c(O)c1C=Nc1cccc(F)c1,254*,5,10,15,20
O=[As](O)(O)c1ccc(NCc2ccccc2)cc1,x,x,x,10,x
c1ccc2c(c1)Sc1ccccc1N2C[C@H]1CN2CCC1CC2,x,x,x,77*,x
O=c1[nH]c(=O)n(CCc2ccccc2)c(O)c1C=NCc1ccc2c(c1)OCO2,267*[fluorescence artefact?],6,36,9,55*[fluorescence artefact?]
C[C@H]1CCC[C@@H](O)CCC/C=C/c2cc(O)cc(O)c2C(=O)O1,466*,6,7,1,3
O=C1NC(=O)C(=Cc2cn(CCOc3ccc4c(c3)OCO4)c3ccccc23)C(=O)N1,131,-1,60*[fluorescence artefact?],8,84*[fluorescence artefact?]
CC1(C)CC(=N[N-]C(N)=[SH+])CC(C)(C)N1.CC1(C)CC(=N[N-]C(N)=[SH+])CC(C)(C)N1.[Ni],x,x,x,68*,x
O=C(O)/C=C/c1ccc[c]([Sb](=[O])([OH])[OH])c1,x,x,x,90*,x
COC(=O)[C@@H]1c2cc3c(c(O)c2[C@@H](O)C[C@]1(C)O)C(=O)c1c(O)cc2c(c1C3=O)O[C@H]1O[C@]2(C)[C@@H](O)[C@H](N(C)C)[C@H]1O,x,x,x,27,x
C[C@]12CC[C@H](O[C@@H]3O[C@H](CO)[C@@H](O)[C@H](O)[C@H]3O)C[C@@H]1CC[C@@H]1[C@@H]2CC[C@]2(C)[C@@H](C3=CCOC3=O)CC[C@@]12O,x,x,x,56*,x
C[C@]12CCC(=O)C=C1C[C@H](O)[C@@H]1[C@@H]2CC[C@@]2(C)[C@H]1CC[C@]2(C)O,x,x,x,38,x
C[C@H](CC(C#N)(c1ccccc1)c1ccccc1)N1CCCCC1,x,x,x,-11,x
O=C(O)C[C@@H]1OCC=C2CN3CC[C@]45c6ccccc6N[C@H]4[C@H]1[C@H]2C[C@H]35,x,x,x,-14,x
CC[C@@H](CO)NC(=O)[C@@H]1C=C2c3cccc4c3c(cn4C)C[C@H]2N(C)C1,43,1,51*[fluorescence artefact?],7,27
O=C(O)c1cccc([As]=[As]c2cccc(C(=O)O)c2)c1 (stereo not drawn),x,x,x,55*,x
COc1cc2c(cc1OC)[C@]13CC[N@+]4(C)CC5=CCO[C@@H]6CC(=O)N2[C@@H]1[C@@H]6[C@@H]5C[C@]34O,x,x,x,93*,x
Cc1nc2c(=O)n(C)c(=O)nc-2n(C)n1,108,5,-8,80*,-8
CC1=NN(c2ccc(S(=O)(=O)O)cc2C)C(=[OH+])[C@@H]1N=Nc1cc(S(=O)(=O)O)ccc1C(=O)O.O.[Cr],x,x,x,11,x
Cc1cc(/C=C2/C(=O)NC(=O)N(c3ccccc3)C2=O)c(C)n1-c1ccc(F)cc1,110,3,43,-6,52*
C[C@@H]1CC[C@@H]2N(C1)C[C@@H]1[C@](O)([C@H](O)C[C@]3(O)[C@H]4CC[C@@H]5[C@]6(O)O[C@@]4(C[C@@]13O)[C@@]5(C)CC[C@H]6O)[C@@]2(C)O,x,x,x,1,x
SMILES,ERa coact pot,Calb biofilm kill,ERb coact inh,Smad3 inh,ERa coact inh
O=[As](O)(O)c1ccc(Cc2ccc([As](=O)(O)O)cc2)cc1,x,x,x,79*,x
COc1cccc2c1C(=O)c1c(O)c3c(c(O)c1C2=O)C[C@](O)(/C(C)=N/O)C[C@@H]3O[C@@H]1C[C@H](N)[C@@H](O)[C@H](C)O1,x,x,x,13,x
CC1(C)CC(=O)C(C2(O)C(=O)NC(=O)NC2=O)=C(O)C1,121,4,-6,65*[fluorescence artefact?],-8
COc1cc2c(cc1OC)[C@]13CCN4CC5=CCO[C@@H](CC(=O)O)[C@H]([C@H]5C[C@H]41)[C@@H]3N2,x,x,x,88*,x
COC(=O)c1c(C)ccc2c(O)c3c(cc12)C(=O)c1c2c(cc(O)c1C3=O)[C@@]1(C)O[C@@](C)(O2)[C@@H](O)[C@H](N(C)C)[C@H]1O,x,x,x,94*,x
FC(F)(F)c1nc2ccc(SSc3ccc4nc(C(F)(F)F)[nH]c4c3)cc2[nH]1,x,x,x,6,x
COc1cc2cc(c1Cl)N(C)C(=O)C[C@H](OC(=O)C(C)C)[C@]1(C)O[C@H]1[C@@H](C)[C@H]1C[C@](O)(NC(=O)O1)[C@@H](OC)/C=C\C=C(\C)C2,x,x,x,4,x
CC1(C)[C@@H]2CC[C@@]1(C)CN(CCC[N+](C)(C)C)C2,x,x,x,30,x
Nc1ccccc1N=Cc1c(O)n(CCC2=CCCCC2)c(=O)[nH]c1=O,140,-2,30,1,57*
CSc1ccc2c(c1)c(CCN)c(C)n2Cc1ccccc1Cl,x,x,x,1,x
O=c1[nH]c(=O)n(Cc2ccco2)c(O)c1C=NCc1cccs1,88,6,22,-4,9
Cc1nn(C)c(C)c1/C=C1/CC2C3CC=C4CC(O)CCC4(C)C3CCC2(C)C1=O (stereo not drawn),81,-1,7,-11,6
CN(C)CCCNc1c2c(nc3ccc(Cl)cc13)CCCC2,x,x,x,-1,x
CC(C)(O)/C=C/C(=O)[C@](C)(O)[C@H]1[C@H](O)C[C@@]2(C)[C@@H]3CC=C4[C@H](C=C(O)C(=O)C4(C)C)[C@@]3(C)C(=O)C[C@]12C,x,x,x,-5,x
O=C1N[C@]2(CN3CCC2CC3)C(=O)N1CN(Cc1ccccc1)c1ccccc1,x,x,x,-4,x
O=c1[nH]cnc2[nH]cc(CN3CCCCC3)c12,x,x,x,78*,x
COc1cc(/C=C2\C(=O)NC(=O)N(c3ccccc3)C2=O)cc(OC)c1O,97,5,-4,4,-3
CN1C[C@@H](C(=O)N[C@@]2(C)O[C@@]3(O)[C@H]4CCCN4C(=O)[C@@H](Cc4ccccc4)N3C2=O)C=C2c3cccc4[nH]cc(c34)C[C@@H]21,x,x,x,20,x
CCOC(=O)[C@@H]1[C@H]2c3ccccc3-c3ccccc3[C@@H]2C[C@H]1O,x,x,x,18,x
Cc1ccc(S(=O)(=O)Cc2ccc(C(=O)N3CCC4(CC3)OCCO4)o2)cc1,49,6,56*,-3,51*
N=C(N)SCc1ccc(Cl)c2ccccc12 (tested in a mixture with another compound),x,x,x,24,x
N=C(N)n1cc(/C=N/N=C(N)N)cn1,x,x,x,-15,x
CO[C@@H]([CH2][Hg][n]1cnc2c1c(=O)n(C)c(=O)n2C)CN1C(=O)c2ccccc2S1(=O)=O,x,x,x,64*,x
